Drawing on PubChem BioAssay AID2284345 (EPA ToxCast), this text covers outcome for two compounds.

The assay has as its system zebrafish Glucocorticoid Receptor (GR), gene 553740. The experiment in a line: ATG_zfGR_EcoTox2: Attagene TRANS-FACTORIAL EcoTox-2 HepG2 Assay for zebrafish Glucocorticoid Receptor (GR). The protocol:
ATG_EcoTox2 is a cell-based, multiplexed assay created by modifying the existing Attagene TRANS-FACTORIAL system to include a panel of nuclear receptors from some or all the following species: human (Homo sapiens), african clawed frog (Xenopus laevis), rainbow trout (Oncorhynchus mykiss), japanese medaka (Oryzias latipes), and zebrafish (Danio rerio). The ECOTOX2-FACTORIAL format uses HepG2, a human liver cell line, with measurements taken at 24 hours after chemical dosing in a 24-well plate. ATG_zfGR_EcoTox2 is one of 29 assay components calculated in the ATG_EcoTox2 assay. It is designed to make measurements of mRNA induction, a form of inducible reporter, as detected with fluorescence intensity signals by Reverse transcription polymerase chain reaction (RT-PCR) and Capillary electrophoresis technology.The assay endpoint ATG_zfGR_EcoTox2 was analyzed in the positive analysis fitting direction relative to DMSO as the negative control and baseline of activity. Using a type of inducible reporter, measures of mRNA for gain-of-signal activity can be used to understand the reporter gene at the transcription factor-level as they relate to the gene for glucocorticoid receptor. Furthermore, this assay endpoint can be referred to as a primary readout, because this assay has produced multiple assay endpoints where this one serves a reporter gene function. […]

Records with an inconclusive call do not appear. Activity calls are given as the source filed them. How the source made its calls: active means hit-call score of the fitted dose curve at least 0.9, where 1 is the maximum; inconclusive means response in the unintended direction; inactive means score below 0.9.

On to `O=S(=O)(O)C(F)(F)C(F)(F)C(F)(F)C(F)(F)C(F)(F)C(F)(F)F`, for which the compound was classed as inactive. As for `O=P(Oc1ccccc1)(Oc1ccccc1)Oc1ccccc1`, the entry is “inactive”.
